Shown are actives, neighbours in structure and some others; about 8% of the full set was active somewhere.
KB-V1 MDR tox: qHTS assay for MDR1-selective chemotherapeutics: Primary screen using the drug-selected MDR subline cells KB-V1; KB-V1 MDR cells viability, CellTiter-Glo, 72 h; Potency, µM (series often up to 46.1 µM), most hits filed as cytotoxic; 400,000 tested, 3.4% active; also: % is scaled to controls: 0 for no effect and ±100 for the full control effect; nearly all actives have a fitted effect of over 60% in size
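Cells of the MDR subline KB-V1 are plated, dosed with compound at multiple concentrations, and incubated 72 h at 37 degrees C; CellTiter-Glo is then added and luminescence read after 10 min.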
HT1080 IDH1KD tx: qHTS for induction of synthetic lethality in tumor cells producing 2HG: qHTS for the HT-1080-IDH1KD cell line | HT-1080 IDH1 knockdown viability, ATP luminescence, 48 h | Potency, µM (doses to about 46.1 µM), for inactives: top-dose activity, negative = toxicity, hits mostly cytotoxic | 360,000 tested, 2% active | AID 686971, 2013;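 also: 0% = DMSO wells and -100% = cell-free medium wells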
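Assay cells: HT-1080 with IDH1 knockdown, 750 per well, RPMI/5% FBS. Exposure: 48 h at 37 °C following 2 h pre-incubation. Read: CellTiter-Glo luminescence; fitted concentration-response, curve class assigned.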
MCF10A rereplic: A quantitative high throughput screen for small molecules that induce DNA re-replication in MCF 10a normal breast cells. MCF 10A DNA re-replication, Hoechst nuclear intensity, 48 h. Potency, µM (series often up to 46.1 µM), without a hit: at the highest dose activity, positive = re-replication, usual class: activators. 350,000 tested, 2.9% active; also: % of control where 0% means no effect; nearly all actives have a fitted effect of over 50% in size
HT1080NT lethal: qHTS for induction of synthetic lethality in tumor cells producing 2HG: qHTS for the HT-1080-NT fibrosarcoma cell line. HT-1080-NT fibrosarcoma viability, CellTiter-Glo ATP luminescence, 48 h. Potency, µM (doses to about 46.1 µM), for inactives: at the top dose activity, negative = less viability, hits mostly cytotoxic. 360,000 tested, 1.6% active;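 also: NT is the 2HG producing partner of a matched IDH1 knockdown line; 0% = DMSO-treated cells and -100% = media-only wells without cells; nearly all actives have a fitted effect of over 55% in size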
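Compounds were tested in concentration-response format on HT-1080-NT cells for 48 hours at 37 degrees C. Cell viability came from CellTiter-Glo luminescence; curves were classified by r2, response magnitude and activity.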
SW480 rereplic: A quantitative high throughput screen for small molecules that induce DNA re-replication in SW480 colon adenocarcinoma cells. AID 624297, 2012. SW480 DNA re-replication, Hoechst DNA content imaging, 48 h. 340,000 tested, 1.8% active. Potency, µM (series often up to 46.1 µM), for inactives: at the top dose re-replication activation, hits mostly activators; also: % of control where 0% means no effect; nearly all actives have a fitted effect of over 55% in size
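Quantitative HTS format with DMSO vehicle controls; 48 hr drug incubation at 37 C, then 40 min Hoechst staining and scanning imager measurement at 405 nm excitation.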
KB-3-1 cytotox: qHTS assay for MDR1-selective chemotherapeutics: Primary screen using the parental adenocarcinoma cell KB-3-1 | 400,000 tested, 1.4% active | AID 1347075, 2019 | KB-3-1 viability, CellTiter-Glo ATP luminescence, 72 h | Potency, µM (top dose mostly 46.1 µM), actives largely listed as cytotoxic; also: % is scaled to controls: 0 for no effect and ±100 for the full control effect; nearly all actives have a fitted effect of over 60% in size
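Multi-concentration cytotoxicity screen in KB-3-1 cells grown in DMEM lacking phenol red with 10% FBS. After 72 h at 37 °C with compound, ATP-dependent luminescence was recorded.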
Starred values were filed as active, the others as inactive; i = inactive; ? = inconclusive; . = no result shown. Calls follow the shape of the dose curve; as a rule, active = well fitted curve in the direction sought with a large enough effect; inconclusive = small, poorly fitted or top-dose-only effect, or another doubt; inactive = no such curve, though single readings can be large; an effect the other way counts as inactive or inconclusive. Potency is read from the fitted curve at half-maximal effect.

SMILES	KB-V1 MDR tox	HT1080 IDH1KD tx	MCF10A rereplic	HT1080NT lethal	SW480 rereplic	KB-3-1 cytotox
CNc1oc(-c2ccc(OCc3ccccc3)cc2)nc1C#N	23µM*	-12%	11%	-4%	?	i
Cc1nc2c(c3c1[nH]c1ccccc13)C(=O)CC(C)(C)C2	i	-28%	23µM*	?	?	i
COc1cccc(-c2cc(C(=O)NCCc3ccc(OC)c(OC)c3)no2)c1	i	.	.	.	.	i
Cc1ccc(-n2cccc2C(=S)N=P(N(C)C)(N(C)C)N(C)C)cc1	3.3µM*	8.2µM*	?	?	?	8.2µM*
CCOC(=O)c1nn(-c2ccccc2C)c2nc(-c3ccc(C)cc3)c(C#N)c(=O)n12	i	-10%	-4%	-3%	1%	i
COc1ccc(-c2nc(CSc3nncn4c3cc3oc(C)cc34)c(C)o2)cc1	i	.	.	.	.	i
O=S(=O)(NCC(c1ccco1)N1CCOCC1)c1ccc(Cl)cc1 (configuration not stated)	i	-9%	-1%	0%	1%	i
CCCc1cc(=O)oc2cc(OCc3cc(OC)c(OC)c(OC)c3)c(Cl)cc12	i	12%	?	2%	-6%	i
Cc1ccc2[nH]c3c(c2c1)CN(C(=O)CN1CCN(c2cccc(C)c2C)CC1)CC3	21µM*	18µM*	?	?	?	?
Cc1scc(C(=O)N2CCN(c3ccc(Cl)cc3)CC2)c1C	?	-10%	14%	-28%	-6%	i
COc1ccc(S(=O)(=O)NCc2ccccn2)cc1NC(=O)c1ccccc1C	?	?	3.7µM*	?	7.3µM*	15µM*
COc1cc(CNC(C)(C)CO)cc(Br)c1OCc1ccc(Cl)cc1	23µM*	?	?	?	?	?
Cc1cccc(C)c1NC(=O)C(c1ccncc1)n1c(=O)c(-c2ccco2)nc2ccccc21 (configuration not stated)	i	0%	.	-14%	.	i
O=C(CSc1nc2ccc(Nc3nc(N4CCCC4)nc(N4CCCC4)n3)cc2s1)NCc1ccco1	i	-2%	5.8µM*	-6%	-9%	i
O=C(Nc1ccc(S(=O)(=O)N2CCCCC2)cc1)C1CCCN(C(=O)c2ccc(Cl)cc2)C1 (configuration not stated)	i	-10%	29%	-8%	-1%	9.2µM*
CC12CCC(=O)N1C(C(=O)NCCc1ccc(S(N)(=O)=O)cc1)CS2 (configuration not stated)	i	10%	-1%	6%	0%	i
O=C1C=C(NCCc2cc(Br)c(O)c(Br)c2)C(=O)c2ncccc21	5.8µM*	10µM*	?	?	3.7µM*	7.3µM*
COc1ccc(N(CC(=O)NCCc2cccc(C)c2)S(=O)(=O)c2c(C)nn(C)c2C)cc1	i	.	.	.	.	i
COc1ccc(-c2oc3ccc(N4CCOCC4)cc3c2C#Cc2ccc(N)cc2)cc1	?	23µM*	5.8µM*	16µM*	?	?
Cc1cccnc1Sc1c([N+](=O)[O-])ncn1C	i	?	-1%	0%	-6%	i
Cc1nc(N)sc1-c1csc(Nc2cccc(O)c2)n1	i	-19%	3%	-12%	-7%	i
C/C(CCc1ccco1)=N/NC(=O)CCC(=O)Nc1cccc(Cl)c1	?	0%	-1%	-7%	-5%	i
COc1ccc(OCC(=O)N2CCN(c3nnc(-c4ccc(C)cc4)c4ccccc34)CC2)cc1	5.2µM*	?	14%	?	-6%	?
COc1cc2cc(OC(C)=O)c3cc4c(cc3c2c(OC)c1OC)OCO4	i	22%	.	15%	.	i
CCOC(=O)Nc1ccc2c(c1)C(=NO)c1ccccc1-2	8.2µM*	11%	?	2%	-1%	?
SMILES	KB-V1 MDR tox	HT1080 IDH1KD tx	MCF10A rereplic	HT1080NT lethal	SW480 rereplic	KB-3-1 cytotox
Cc1ccc(N(C)S(=O)(=O)c2c[nH]c3ccc([N+](=O)[O-])cc23)cc1	i	-1%	?	-15%	11%	i
Cc1c(C(N)=O)c(N)c(C(=O)c2ccccc2)n1-c1ccccc1	21µM*	9%	1%	3%	-4%	i
CC(=O)NC(=S)Nc1ccc(S(=O)(=O)N(C)Cc2ccccc2)cc1	?	?	?	-28%	17%	i
Cc1cc(C)nc(N2CCCC(C(=O)Nc3nnc(C)s3)C2)n1 (configuration not stated)	18µM*	8%	-6%	0%	-4%	i
COc1cccc(CN2Cc3cccc4c3[C@H](C=CC4)CC2=O)c1	?	.	.	.	.	i
COc1ccc(N/C(N)=N/c2nc(CSc3nnc(C)s3)cc(=O)[nH]2)cc1	i	2.6µM*	?	3.3µM*	3.3µM*	5.2µM*
Cc1cccc(Nc2nc(-c3c(C)nc4ccccn34)cs2)c1	7.3µM*	?	-3%	?	?	?
CN1N/C(=C\c2ccccc2)N=C2C(=O)N(C)C(=O)N=C21	i	.	.	.	.	i
CSc1ccc(CCNC(=O)Cn2c(C)c3cnn(-c4ccccc4)c(=O)c3c2C)cc1	i	.	.	.	.	i
O=C(Nc1ccccc1C(=O)N1CCOCC1)c1cccc(S(=O)(=O)N2CCCC2)c1	9.2µM*	0%	0%	0%	1%	i
COc1ccc2c(c1)c(=O)oc1cc(OCC(=O)NC3CC3)ccc12	i	18%	-2%	4%	-8%	i
CCn1c(N2CCN(S(=O)(=O)c3ccc(F)cc3)CC2)nc2ccccc21	12µM*	-15%	5%	-14%	-10%	?
C(=C\c1ccc2ccccc2n1)/c1cccnc1	i	.	.	.	.	?

From PubChem
